Results filed as inconclusive are left out. The source made the active and inactive calls. Unless noted, calls follow the shape of the full dose curve.
Legend:
[1] = Nuclear factor erythroid 2-related factor 2/antioxidant responsive element (Nrf2/ARE) small molecule agonists: qHTS cell viability counter screen in human keratinocytes (AID 1919968; active = well fitted curve in the direction sought with a large enough effect in the repeat runs; an effect the other way counts as inactive or inconclusive; also: nearly all actives have a fitted effect of over 55% in size; also: potency is read from the fitted curve at half-maximal effect)
How it was run: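 Cytotoxicity was multiplexed with the Nrf2/ARE luciferase assay in the same wells. Stably transfected HaCaT keratinocytes were treated with test compounds for 23 h at 37 C. Cell viability was then measured by CellTiter-Fluor fluorescence.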

[2] = target: Gonadotropin-releasing hormone receptor (Homo sapiens) (UniProt P30968); assay: Human gonadotropin-releasing hormone receptor (GnRHR) small molecule agonists, calcium flux assay in GnRHR-HEK293 cells (AID 1920063); also: nearly all actives have a fitted effect of over 35% in size
How it was run: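 Agonist activity was measured as intracellular calcium flux in HEK293 cells engineered to stably express human GnRHR. After dye loading for 1 hour at 37 C, compounds in DMSO were added and fluorescence was followed for 3 minutes.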

[3] = target: KiSS-1 receptor (Homo sapiens) (UniProt Q969F8); assay: Human kisspeptin (KISS1R) small molecule agonists, calcium flux assay in KISS1R-HEK293 cells (AID 1920064; active = well fitted curve in the direction sought with a large enough effect in the repeat runs; an effect the other way counts as inactive or inconclusive)
How it was run: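 Agonist activity is monitored as intracellular calcium rise in engineered HEK293 cells carrying human KISS1R. Cells are dye-loaded for 1 h at 37 C before compound addition, and fluorescence is recorded for 3 min.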

[4] = G protein-coupled receptor (GPCR) small molecule agonists, calcium flux assay: HEK293 wild type cell line counter screen (AID 1920065)
How it was run: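 Seed cells, incubate 18 h (37 C, 5% CO2); add calcium dye, 1 h at 37 C; pin-transfer compounds, ATP control or DMSO; read fluorescence 480/540 nm each second for 3 min.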

[5] = p53 small molecule agonists, cell-based qHTS assay with human liver microsomes: qHTS cell viability counter screen (AID 1963579); also: nearly all actives have a fitted effect of over 45% in size
How it was run: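 Luminescent CellTiter-Glo read-out, 30 min at room temperature, gauged cytotoxicity in p53RE-bla cells exposed 16 h at 37 C to DMSO-dissolved compounds with metabolic activation by human liver microsomes and NADPH, each 0.5 mg/mL final.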

[6] = p53 small molecule agonists, cell-based qHTS assay with rat liver microsomes: qHTS cell viability counter screen (AID 1963580); also: nearly all actives have a fitted effect of over 45% in size
How it was run: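 After the beta-lactamase ratio was read, CellTiter-Glo was added to the same wells and luminescence measured at 30 min; cells had been treated 16 h at 37 C with compounds, rat liver microsomes and NADPH (0.5 mg/mL final each).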

[7] = p53 small molecule agonists, cell-based qHTS assay: qHTS cell viability counter screen (AID 1963581); also: nearly all actives have a fitted effect of over 45% in size
How it was run: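 Viability was counter-screened in parallel with the p53 agonist reporter by measuring intracellular ATP luminescence in the same HCT-116 p53RE-bla wells after 16 h compound treatment at 37 C.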

[8] = target: 5-hydroxytryptamine receptor 2A (Homo sapiens) (UniProt P28223); assay: 5-hydroxytryptamine receptor 2A (HTR2A) small molecule antagonists, cell-based qHTS assay (AID 1963586); also: nearly all actives have a fitted effect of over 45% in size
How it was run: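 CHO cells stably expressing human HTR2A were plated for 18 h at 37 C, then loaded with calcium dye for 1 h. Compounds were preincubated 5 min at room temperature before DOI (4 nM solution) was added. Kinetic fluorescence was read for 3 min.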

[9] = target: 5-hydroxytryptamine receptor 2A (Homo sapiens) (UniProt P28223); assay: 5-hydroxytryptamine receptor 2A (HTR2A) small molecule agonists, cell-based qHTS assay (AID 1963587); also: nearly all actives have a fitted effect of over 30% in size
How it was run: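 CHO cells stably expressing human HTR2A, plated 18 h, loaded with calcium dye 1 h at 37 C. Agonist mode: compounds added and intracellular calcium fluorescence recorded kinetically for 2 min at 1 sec intervals.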

[10] = target: Muscarinic acetylcholine receptor M1 (Homo sapiens) (UniProt P11229); assay: Cholinergic receptor muscarinic 1 (CHRM1) small molecule antagonists, cell-based qHTS assay (AID 1963588); also: nearly all actives have a fitted effect of over 40% in size; also: potency is read from the fitted curve at half-maximal effect
How it was run: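 Compounds were tested at 15 concentrations in three independent runs. Dye-loaded CHRM1-CHO cells were exposed 5 min at room temperature before stimulation by acetylcholine added at 50nM. Intracellular calcium was read kinetically on FDSS for 3 min.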

[11] = target: Muscarinic acetylcholine receptor M1 (Homo sapiens) (UniProt P11229); assay: Cholinergic receptor muscarinic 1 (CHRM1) small molecule agonists, cell-based qHTS assay (AID 1963589); also: nearly all actives have a fitted effect of over 35% in size
How it was run: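 Cells were plated and incubated 18 h at 37 C/5% CO2, loaded with calcium dye for 1 h at 37 C, then treated with compounds in DMSO. Fluorescence was recorded kinetically at 1 sec intervals.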

[12] = cAMP Responsive Elements (CRE) small molecule agonists, cell-based qHTS assay (AID 1963590)
How it was run: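 Cells carrying a CRE-driven beta-lactamase reporter (HEK 293T) are seeded, incubated overnight (18 h), and treated with test compounds for 3 h at 37 C; reporter activity is then detected with a FRET substrate after 2 h at room temperature.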

[13] = cAMP Responsive Elements (CRE) small molecule antagonists, cell-based qHTS assay (AID 1963591; active = well fitted inhibition curve with a large enough effect in the signal ratio in the repeat runs, not every such curve was filed as active; the % refers to the signal ratio)
How it was run: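 Cells (CRE-bla HEK 293T, DMEM with 10% dialyzed FBS and 25 mM HEPES) are seeded and incubated 18 h. Compounds are added with NKH477 agonist at 0.25 uM final for 3 h, then FRET substrate for 2 h.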

[14] = target: Beta-2 adrenergic receptor (Homo sapiens) (UniProt P07550); assay: Adrenergic beta2 receptor (ADRB2) small molecule antagonists, cell-based qHTS assay (AID 1963592); also: series mostly up to about 92 µM; nearly all actives have a fitted effect of over 50% in size
How it was run: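 Assay format: CHO-ADRB2 cells, 18-20hr seeding at 37C/5% CO2, then compound plus 1nM isoproterenol agonist mix for 0.5hr RT. Homogeneous time-resolved fluorescence cAMP detection after 1hr, expressed as 665/615 nm ratio.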

[15] = target: D(2) dopamine receptor (Homo sapiens) (UniProt P14416); assay: Dopamine D2 receptor (DRD2) small molecule antagonists, cell-based qHTS assay (AID 1963595; active = well fitted inhibition curve with a large enough effect in the signal ratio in the repeat runs, with a control signal flat; the % refers to the signal ratio; also: potency is read from the fitted curve at half-maximal effect)
How it was run: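 HEK293 cells stably expressing DRD2 were preincubated with 0.1 mM Ro20-1724, then with compound for 10 min at room temperature. Cells were stimulated with 200 nM NKH477 plus 12 nM quinpirole for 30 min, and cAMP was read by HTRF.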

[16] = target: Beta-2 adrenergic receptor (Homo sapiens) (UniProt P07550); assay: Adrenergic beta2 receptor (ADRB2) small molecule agonists, cell-based qHTS assay (AID 1963593);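 also: CHO cells stably overexpressing human ADRB2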
How it was run: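 CHO cells stably over-expressing ADRB2 were plated overnight at 37C, then dosed with compounds plus a stimulation mix containing 100uM IBMX and 25uM Ro-20-1724 for 0.5hr at room temperature. cAMP was measured by HTRF competition, 1hr.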

[17] = target: D(2) dopamine receptor (Homo sapiens) (UniProt P14416); assay: Dopamine D2 receptor (DRD2) small molecule agonists, cell-based qHTS assay (AID 1963594); also: nearly all actives have a fitted effect of over 35% in size
How it was run: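 HEK293 cells stably expressing human DRD2, pre-treated with PDE inhibitor Ro20-1724 (0.1 mM final) and compound 10 min at room temperature, then stimulated with NKH477 (200nM […]) for 30 min. cAMP read by HTRF (665/620 nm).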

[18] = p53 small molecule agonists, cell-based qHTS assay with rat liver microsomes (AID 1963578)
How it was run: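 Rat liver microsome activation: microsomes 0.5 mg/mL, NADPH 0.5 mg/mL final; p53RE-bla cells, 16 h 37 C; LiveBLAzer readout, 2 h RT dark.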

[19] = p53 small molecule agonists, cell-based qHTS assay (AID 1963582; active = well fitted activation curve with a large enough effect in the signal ratio in the repeat runs, not every such curve was filed as active; the % refers to the signal ratio)
How it was run: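 Cells carrying a p53-responsive bla reporter are treated with test compounds for 16 h at 37 C; beta-lactamase activity is then detected with LiveBLAzer B/G FRET substrate after 2 h at room temperature.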
% is scaled to controls: 0 for no effect and ±100 for the full control effect.

Chain of D(2) dopamine receptor (Homo sapiens) (P14416 whole entry, looked up): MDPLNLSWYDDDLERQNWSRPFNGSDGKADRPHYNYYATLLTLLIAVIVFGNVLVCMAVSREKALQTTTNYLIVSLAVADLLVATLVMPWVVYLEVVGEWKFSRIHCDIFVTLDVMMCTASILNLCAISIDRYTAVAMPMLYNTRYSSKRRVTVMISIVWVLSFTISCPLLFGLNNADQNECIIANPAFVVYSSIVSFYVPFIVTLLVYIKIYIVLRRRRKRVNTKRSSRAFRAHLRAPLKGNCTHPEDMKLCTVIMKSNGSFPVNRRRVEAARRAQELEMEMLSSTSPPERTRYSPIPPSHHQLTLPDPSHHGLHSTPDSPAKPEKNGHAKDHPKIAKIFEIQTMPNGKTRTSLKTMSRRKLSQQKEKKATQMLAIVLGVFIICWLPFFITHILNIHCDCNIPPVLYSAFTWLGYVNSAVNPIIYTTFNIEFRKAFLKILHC
Chain of Muscarinic acetylcholine receptor M1 (Homo sapiens) (P11229 whole entry, looked up): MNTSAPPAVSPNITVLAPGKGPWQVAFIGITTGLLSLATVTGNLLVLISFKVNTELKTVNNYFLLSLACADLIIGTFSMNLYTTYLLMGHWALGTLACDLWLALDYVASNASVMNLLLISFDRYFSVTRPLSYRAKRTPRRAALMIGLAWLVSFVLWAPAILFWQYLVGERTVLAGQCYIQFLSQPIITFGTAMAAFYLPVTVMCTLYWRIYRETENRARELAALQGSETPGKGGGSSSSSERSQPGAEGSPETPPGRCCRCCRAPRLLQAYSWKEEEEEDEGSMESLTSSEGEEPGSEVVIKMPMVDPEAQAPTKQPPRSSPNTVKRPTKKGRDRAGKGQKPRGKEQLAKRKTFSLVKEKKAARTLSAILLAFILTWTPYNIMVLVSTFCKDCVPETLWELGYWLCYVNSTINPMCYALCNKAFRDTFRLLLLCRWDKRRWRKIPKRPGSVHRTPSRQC
Chain of Gonadotropin-releasing hormone receptor (Homo sapiens) (P30968 whole entry, looked up): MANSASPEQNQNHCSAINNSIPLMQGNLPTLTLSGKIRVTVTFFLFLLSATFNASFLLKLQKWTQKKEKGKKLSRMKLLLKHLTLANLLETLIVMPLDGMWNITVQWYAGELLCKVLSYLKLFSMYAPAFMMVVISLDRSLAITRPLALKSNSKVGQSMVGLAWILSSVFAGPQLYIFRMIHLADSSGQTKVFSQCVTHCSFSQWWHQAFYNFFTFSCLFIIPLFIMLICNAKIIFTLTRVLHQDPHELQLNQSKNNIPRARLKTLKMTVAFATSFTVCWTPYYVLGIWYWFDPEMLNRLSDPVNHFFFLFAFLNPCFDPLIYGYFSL
Chain of Beta-2 adrenergic receptor (Homo sapiens) (P07550 whole entry, looked up): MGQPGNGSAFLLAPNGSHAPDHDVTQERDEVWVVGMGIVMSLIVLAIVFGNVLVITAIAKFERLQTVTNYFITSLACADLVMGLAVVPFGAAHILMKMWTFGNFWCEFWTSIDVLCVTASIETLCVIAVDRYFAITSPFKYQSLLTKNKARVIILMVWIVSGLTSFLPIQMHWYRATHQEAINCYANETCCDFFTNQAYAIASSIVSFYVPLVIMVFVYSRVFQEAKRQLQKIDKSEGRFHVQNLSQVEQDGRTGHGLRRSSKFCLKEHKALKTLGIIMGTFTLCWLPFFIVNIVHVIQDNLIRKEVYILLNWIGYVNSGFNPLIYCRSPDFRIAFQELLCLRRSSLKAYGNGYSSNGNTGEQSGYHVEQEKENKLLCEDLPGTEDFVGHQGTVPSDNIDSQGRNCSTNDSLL
Chain of KiSS-1 receptor (Homo sapiens) (Q969F8 whole entry, looked up): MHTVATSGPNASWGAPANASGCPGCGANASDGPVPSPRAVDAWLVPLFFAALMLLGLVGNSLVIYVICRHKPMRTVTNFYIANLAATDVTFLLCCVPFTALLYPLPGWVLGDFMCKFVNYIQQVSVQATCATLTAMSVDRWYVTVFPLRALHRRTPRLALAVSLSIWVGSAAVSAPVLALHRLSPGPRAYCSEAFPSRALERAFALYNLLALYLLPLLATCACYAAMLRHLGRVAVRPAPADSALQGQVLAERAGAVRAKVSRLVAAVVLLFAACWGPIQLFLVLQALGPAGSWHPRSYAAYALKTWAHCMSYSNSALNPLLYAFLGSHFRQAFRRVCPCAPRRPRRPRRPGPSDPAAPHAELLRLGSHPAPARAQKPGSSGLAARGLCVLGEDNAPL
Chain of 5-hydroxytryptamine receptor 2A (Homo sapiens) (P28223 whole entry, looked up): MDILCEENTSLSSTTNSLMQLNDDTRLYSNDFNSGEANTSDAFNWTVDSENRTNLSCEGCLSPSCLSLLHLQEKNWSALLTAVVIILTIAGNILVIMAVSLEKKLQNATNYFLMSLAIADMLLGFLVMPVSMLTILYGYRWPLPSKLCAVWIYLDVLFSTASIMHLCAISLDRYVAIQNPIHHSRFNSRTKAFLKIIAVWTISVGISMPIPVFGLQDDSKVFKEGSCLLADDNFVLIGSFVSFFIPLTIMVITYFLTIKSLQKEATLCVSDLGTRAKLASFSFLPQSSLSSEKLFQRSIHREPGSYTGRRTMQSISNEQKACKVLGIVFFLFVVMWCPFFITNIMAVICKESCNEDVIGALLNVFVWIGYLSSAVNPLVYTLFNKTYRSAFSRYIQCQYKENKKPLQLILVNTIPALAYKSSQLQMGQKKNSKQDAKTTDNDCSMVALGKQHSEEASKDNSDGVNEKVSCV

CCCCCCCCCCCCCC(=O)OC
inactive: Potency [1] | Potency [2] | Potency [3] | Potency [4] | Potency [5] | Potency [6] | Potency [7] | Potency [8] | Potency [9] | Potency [10] | Potency [11] | Potency [12] | Potency [13] | Potency [14] | Potency [15]

Cc1c[nH]c(=S)[nH]c1=O
inactive: Potency [1] | Potency [2] | Potency [3] | Potency [4] | Potency [5] | Potency [6] | Potency [7] | Potency [8] | Potency [9] | Potency [11] | Potency [12] | Potency [13] | Potency [14] | Potency [16] | Potency [17] | Potency [15]

C[C@H]1[C@H](NC(=O)/C(=N/OC(C)(C)C(=O)O)c2csc(N)n2)C(=O)N1S(=O)(=O)O (stereo in doubt)
inactive: Potency [1] | Potency [2] | Potency [3] | Potency [4] | Potency [18] | Potency [6] | Potency [19] | Potency [12] | Potency [13] | Potency [17] | Potency [15]

COc1cc2c(cc1OC)[C@@H]1CC(=O)[C@@H](CC(C)C)CN1CC2
inactive: Potency [1] | Potency [2] | Potency [3] | Potency [4] | Potency [5] | Potency [6] | Potency [7] | Potency [8] | Potency [9] | Potency [11] | Potency [12] | Potency [16] | Potency [17] | Potency [15]

CCOC(=O)c1ccc(N(C)C)cc1
inactive: Potency [1] | Potency [2] | Potency [3] | Potency [4] | Potency [5] | Potency [6] | Potency [7] | Potency [8] | Potency [9] | Potency [11] | Potency [12] | Potency [13] | Potency [14] | Potency [16] | Potency [17] | Potency [15]

CC(=O)OCC(=O)NCCCOc1cccc(CN2CCCCC2)c1
inactive: Potency [1] | Potency [2] | Potency [3] | Potency [4] | Potency [5] | Potency [6] | Potency [7] | Potency [8] | Potency [9] | Potency [11] | Potency [13] | Potency [14] | Potency [15]

Cn1c(=O)c2c(ncn2CCO)n(C)c1=O
inactive: Potency [1] | Potency [2] | Potency [3] | Potency [4] | Potency [5] | Potency [6] | Potency [7] | Potency [8] | Potency [9] | Potency [10] | Potency [11] | Potency [12] | Potency [13] | Potency [14] | Potency [17] | Potency [15]

CCOc1ccc2[nH]cc(C(=O)NCc3ccccc3)c(=O)c2n1
inactive: Potency [1] | Potency [2] | Potency [3] | Potency [4] | Potency [5] | Potency [6] | Potency [7] | Potency [8] | Potency [9] | Potency [10] | Potency [11] | Potency [14] | Potency [16] | Potency [15]

Cn1cc(C(=O)[C@@H]2CCc3nc[nH]c3C2)c2ccccc21
inactive: Potency [1] | Potency [2] | Potency [3] | Potency [4] | Potency [6] | Potency [7] | Potency [8] | Potency [9] | Potency [10] | Potency [11] | Potency [12] | Potency [13] | Potency [14] | Potency [17] | Potency [15]

OCCCCCCCCCCCCBr
inactive: Potency [1] | Potency [2] | Potency [3] | Potency [4] | Potency [5] | Potency [6] | Potency [8] | Potency [9] | Potency [10] | Potency [11] | Potency [13] | Potency [14] | Potency [17]

C=C(C)C(=O)OCCOc1ccccc1
inactive: Potency [1] | Potency [2] | Potency [3] | Potency [4] | Potency [5] | Potency [6] | Potency [9] | Potency [10] | Potency [11] | Potency [12] | Potency [14] | Potency [17]

COc1ccc2cc1Oc1ccc(cc1)C[C@H]1c3c(cc4c(c3Oc3cc5c(cc3OC)CCN(C)[C@@H]5C2)OCO4)CCN1C
active: Potency [1] 23.7 µM | Potency [10] 20.5 µM
inactive: Potency [2] | Potency [3] | Potency [4] | Potency [5] | Potency [6] | Potency [11] | Potency [17]

Cc1c(N)c(=O)n(-c2ccccc2)n1C
inactive: Potency [1] | Potency [2] | Potency [3] | Potency [4] | Potency [5] | Potency [6] | Potency [7] | Potency [8] | Potency [10] | Potency [12] | Potency [14] | Potency [16] | Potency [17] | Potency [15]

Cc1ccc(N)cc1S(=O)(=O)O
inactive: Potency [1] | Potency [2] | Potency [3] | Potency [4] | Potency [5] | Potency [6] | Potency [7] | Potency [9] | Potency [10] | Potency [11] | Potency [13] | Potency [14] | Potency [17] | Potency [15]

c1ccc2c(c1)CCCC2C1=NCCN1 (configuration not stated)
inactive: Potency [1] | Potency [2] | Potency [3] | Potency [4] | Potency [5] | Potency [6] | Potency [8] | Potency [9] | Potency [10] | Potency [11] | Potency [12] | Potency [13] | Potency [16] | Potency [17]

COP(=O)(OC)OC(c1ccc(Cl)cc1)P(=O)(OC)OC (configuration not stated)
inactive: Potency [1] | Potency [2] | Potency [3] | Potency [4] | Potency [5] | Potency [6] | Potency [7] | Potency [9] | Potency [10] | Potency [11] | Potency [12] | Potency [13] | Potency [14] | Potency [17]

Fc1ccc(C(c2ccc(F)cc2)N2CCN(C/C=C/c3ccccc3)CC2)cc1
inactive: Potency [2] | Potency [3] | Potency [4] | Potency [5] | Potency [6] | Potency [7] | Potency [14]
active: Potency [1] 16.8 µM | Potency [15] 16.8 µM

O=CO
inactive: activity change, negative = cytotoxicity [1] 0.89% [at 8.39 µM] | activity change [2] 0% [at 5.22 µM, stronger effect = higher value] | activation [3] 4.55% [at 6.97 µM] | activation [4] -0.0753% [at 5.23 µM] | activity change, negative = cytotoxicity [5] -2.15% [at 5.99 µM] | activity change, negative = cytotoxicity [7] -6.99% [at 5.99 µM] | activity, negative = inhibition [8] 0.711% [at 5.62 µM] | activation [11] -0.0923% [at 6.97 µM] | activation [12] 0.47% [at 8.39 µM] | activity change, negative = inhibition [13] -5.34% [at 8.39 µM] | activity change, negative = inhibition [14] 1.71% [at 8.39 µM] | activation [17] 0.218% [at 8.39 µM] | activity change, negative = inhibition [15] -7.6% [at 8.38 µM]

From PubChem BioAssay (Tox21)
